# Laboratory results from PubChem BioAssay AID651561 (Sanford-Burnham Center for Chemical Genomics, 2012).
# The other results are listed elsewhere or left out. Unmarked numbers belong to inactive results. Calls of active or inactive are those of the source. Cut-off read from the data, not from the text of the source: active = IC50 below about 20 µM; inactive = the rest.
# Experiment: blockers of mitochondrial swelling via MPTP – biochemical, absorbance, uHTS hits, dose response (AID 651561)
# Details: isolated mitochondria swelling
row,Structure (SMILES),IC50
1,O=C(Nc1cccc(-c2cccc(Cl)c2)c1)C1CCN(C2CCC2)CC1,5.2 µM (active)
2,NC[C@H](Cc1ccccc1)NCCc1cc(C(F)(F)F)cc(C(F)(F)F)c1,12 µM (active)
3,CCNCCC(=O)N1c2ccccc2Sc2ccc(NC(=O)OCC)cc21,32.7 µM
4,Cc1nn(Cc2ccccc2)c2c1C(c1ccccc1)C(C#N)=C(N)O2 (stereo not drawn),25.9 µM
5,COCCn1c(CN2CCC(Cc3ccccc3)CC2)nc2c1c(=O)n(C)c(=O)n2C,3.99 µM (active)
6,Brc1ccc(CSc2ccc(-c3ccco3)nn2)cc1,> 100 µM
7,C[C@@H](CN1CCC[C@H]1CN1C(N)=NC[C@@H]1Cc1ccccc1)N1C[C@@H](Cc2ccccc2)N(CCCC2CCCC2)C1=N,3.54 µM (active)
8,CCCCOC(=O)CNc1nnc(SCC(=O)OCC)[nH]c1=O,> 100 µM
9,CCCCCCCCCCCCN1C(=O)CSC1c1cccnc1 (stereo not drawn),9.05 µM (active)
10,Fc1ccc(N2N=C(c3cccs3)CC2c2ccco2)c(F)c1 (stereo not drawn),51.9 µM
11,COc1ccc(/C=C(/CC(=O)Nc2ccc(C)cc2)c2nc3ccccc3s2)cc1,45.4 µM
12,CCCCc1nc(NCCN)c(C#N)c2c1CSC(C)(C)C2,13.3 µM (active)
13,NC(N)=N/N=C/c1ccc(Cl)c([N+](=O)[O-])c1,7.68 µM (active)
14,CCCc1[nH]nc2c1C(c1c(C)nn(-c3ccccc3)c1Cl)C(C#N)=C(N)O2 (stereo not drawn),> 100 µM
15,CN(C)Cc1ccccc1C1(O)c2ccccc2CSc2ccccc21 (stereo not drawn),13.4 µM (active)
16,Cc1cc(C)c(NC(=O)C[N+](C)(C)CC(O)COc2cccc3ccccc23)c(C)c1 (stereo not drawn),3.67 µM (active)
17,Cc1ccc(-c2noc(CCC(=O)Nc3ccccc3N3CCN(C)CC3)n2)cc1,18.8 µM (active)

row,Structure (SMILES),IC50
1,CC1(C)CC(=O)c2sc(N)nc2C1,> 100 µM
2,O=C(c1ccc(Cl)cc1)c1ccc(OCC(O)CN2CCCCC2)cc1 (stereo not drawn),17.4 µM (active)
3,O=C(Nc1cccc(C(F)(F)F)c1)c1ccc(N2CCNCC2)c([N+](=O)[O-])c1,8.28 µM (active)
4,CCCCOc1ccc(CSC(=N)N)cc1[N+](=O)[O-],6.05 µM (active)
5,FC(F)(F)COc1nc(N2CCCCC2)nc(N2CCNCC2)n1,18.9 µM (active)
6,N=c1n(Cc2ccc(Cl)cc2)c2ccccc2n1CC(O)c1ccco1 (stereo not drawn),5.87 µM (active)
7,CCCC(C(=O)OCCN(CC)CC)(c1ccccc1)c1ccccc1,12.5 µM (active)
8,CCCC[C@@H]1CN=C(N)N1CCc1cc(C(F)(F)F)cc(C(F)(F)F)c1,6.67 µM (active)
9,CN(C)Cc1ccc(F)cc1Sc1cc(Cl)ccc1Cl,45 µM
10,O=C(COC(=O)c1ccccc1NC(=O)c1ccco1)Nc1ccc2c(c1)OC(F)(F)O2,23.5 µM
11,CN1CCC[C@@H]1CCO[C@](C)(c1ccccc1)c1ccc(Cl)cc1,8.66 µM (active)
12,COc1ccc2sc(N(CCCN(C)C)C(=O)c3ccc(S(=O)(=O)N(C)C4CCCCC4)cc3)nc2c1,7.47 µM (active)
13,Cc1ccc2c(c1)C1CN(C)CCC1N2S(=O)(=O)c1ccc(Oc2ccc([N+](=O)[O-])cc2)cc1 (stereo not drawn),17.5 µM (active)
14,Clc1ccc(-c2cc(C3CCNCC3)[nH]n2)c(Cl)c1,11.7 µM (active)
15,O=C(NC1CCN(Cc2ccccc2)CC1)c1cc(Br)c(Br)[nH]1,> 100 µM
16,CCOC(=O)c1c(NC(=O)CSc2cn(CC)c3ccccc23)sc2c1CCC2,> 100 µM
